A selection: hits, their analogues and other compounds. The true share with any hit is near 2%.
HGIII-sPLA2 inh: Inhibits HGIII-sPLA2 liposome hydrolysis, primary screen | Q9NZ20 | QFRET BODIPY PC-A2 liposome hydrolysis, fluorescence | inhibition, % at 12.2 µM | 370,000 tested, 0.56% active | AID 743126;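 active = inhibition above mean plus 3 SD of compounds lying within the high and low control bounds, cut at about 19% in these data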;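 note: 0% = median of test compound wells and 100% = no enzyme DMSO wells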
CTSL1 counter: blocks F. hepatica cathepsin L1 in PFM18AAP counter-screen; inhibition, % at 5.96 µM; 300,000 tested, 0.49% active; recombinant F. hepatica cathepsin L1, Z-Leu-Arg-MCA fluorescence; AID 1906;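 active = inhibition above the mean of all tested compounds plus 3 SD, set per screening campaign, cut at about 17% in these data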;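 note: 0% = plate median of test compound wells and 100% = 1 µM Z-Phe-Ala-diazomethylketone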
NALP1 inh: inhibitors of NALP1 inflammasome in yeast; inhibition, % at 10 µM; 280,000 tested, 0.61% active; AID 2071; S. cerevisiae NALP1/ASC/caspase-1 growth, X-gal OD620, 72 h; in the data active = inhibition mostly above about 24%, no sharp cut-off; inactive = mostly below about 32%
A3A deaminase: human APOBEC3A DNA deaminase inhibition; recombinant A3A, FAM/TAMRA ssDNA deamination fluorescence; AID 493011; 330,000 tested, 0.41% active; inhibition, % at 20 µM;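 active = at least 40% inhibition at 20 µM here, with at most 30% in a related deaminase screen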;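 note: plate controls were A3A with DMSO for no effect and wells lacking A3A enzyme for full effect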
Target sequence (P31941 whole entry, looked up): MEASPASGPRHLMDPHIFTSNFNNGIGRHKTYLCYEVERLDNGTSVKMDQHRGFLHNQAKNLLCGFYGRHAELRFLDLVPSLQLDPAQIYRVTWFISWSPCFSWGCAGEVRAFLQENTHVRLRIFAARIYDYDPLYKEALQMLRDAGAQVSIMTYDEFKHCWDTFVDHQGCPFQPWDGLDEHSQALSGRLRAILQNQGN
APOBEC3G inh: inhibitors of human APOBEC3G DNA deaminase. Q9HC16. inhibition, % at 20 µM. recombinant A3G, ssDNA deamination FAM/TAMRA fluorescence. 330,000 tested, 0.28% active;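 active = inhibition of at least 40% at 20 µM, with no more than 30% in the related APOBEC3A deaminase screen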;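 note: plate controls were DMSO wells with A3G for no effect and wells lacking A3G enzyme for full effect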
Target sequence (Q9HC16 whole entry, looked up): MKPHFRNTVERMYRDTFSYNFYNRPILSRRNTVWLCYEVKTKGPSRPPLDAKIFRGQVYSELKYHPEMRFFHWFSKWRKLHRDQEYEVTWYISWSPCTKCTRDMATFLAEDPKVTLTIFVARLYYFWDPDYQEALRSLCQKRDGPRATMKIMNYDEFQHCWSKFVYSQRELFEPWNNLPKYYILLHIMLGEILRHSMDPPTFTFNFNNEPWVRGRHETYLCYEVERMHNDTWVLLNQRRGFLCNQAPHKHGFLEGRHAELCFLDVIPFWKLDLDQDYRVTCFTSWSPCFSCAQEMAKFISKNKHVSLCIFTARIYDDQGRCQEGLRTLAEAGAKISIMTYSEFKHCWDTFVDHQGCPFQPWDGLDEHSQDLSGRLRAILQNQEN
* marks the source's active call; other numbers are inactive results; . = not tested or not shown.

SMILES	HGIII-sPLA2 inh	CTSL1 counter	NALP1 inh	A3A deaminase	APOBEC3G inh
COC(=O)c1ccc(CN2C(=O)c3ccccc3S2(=O)=O)cc1	0.1	0.2	31.7	0.9	-6.7
O=C1N=C(N2CCOCC2)S/C1=C/c1ccc(-c2ccccc2Cl)o1	1.9	34.2*	39.9	6.9	5.9
CC(=O)NC1CCCCN(C(C)C)C1=O (stereo not given)	0.5	.	.	.	.
CC(C)(C)OC(=O)N[C@@H](Cc1ccccc1)c1nnc(SCC(=O)O)o1	-4.2	29.0*	-24.0	-0.9	-2.3
Fc1ccc(-c2nc3ccccc3[nH]2)cc1	12.8	0.1	36.4*	0.6	-9.1
Oc1c(Br)cc(Br)cc1C=Nc1cccnc1	-2.7	0.5	45.4*	-2.7	-3.3
Cc1cccc(CCNC(=O)c2ccc(Sc3ccccc3Cl)c([N+](=O)[O-])c2)c1	-1.3	.	.	.	.
COc1ccc(C(=O)C2(C(=O)Nc3cc(C)cc(C)c3)CC(c3ccccc3C(F)(F)F)=NO2)cc1 (stereo not given)	-9.5	.	.	.	.
Nc1c(C(=O)Nc2ccccc2F)sc2nc(-c3cccnc3)ccc12	-13.5	6.2	.	-2.9	2.0
COCCNC(=O)CSc1ncnc2sccc12	-3.5	1.8	38.5*	0.3	-2.9
COc1ccc2c(c1)[C@@]1(OCCC=C[C@H]1C)C(=O)N2Cc1ccc(F)cc1	4.4	.	.	.	.
NC(=S)N/N=C/c1ccc(Br)o1	2.3	17.3*	-10.9	-4.2	-7.4
C/C(=N\NC(=S)NCCc1ccccc1)c1ccc(Cl)cc1Cl	6.3	1.9	-10.2	-2.8	-3.6
CC1COc2c(N3CCN(C)CC3)c(F)cc3c(=O)c(C(=O)O)cn1c23 (stereo not given)	10.9	-5.5	.	-1.9	-6.2
O=C(CN1CCN(c2cccc(Cl)c2)CC1)NCc1ccccc1	6.3	24.3*	1.7	4.3	-5.3
CCOC(=O)c1c(S(=O)(=O)NCC2CCN(Cc3cccc(F)c3)CC2)c(C)n(C)c1C	-11.1	43.8*	15.5	-2.3	-4.4
CC(=O)N1CCCc2cc(S(=O)(=O)CCC(=O)N3CCN(c4cccc(C)c4)C(C)C3)ccc21 (stereo not given)	-4.8	-15.1	18.2	0.2	-4.6
Cc1ccc(S(=O)(=O)/N=C2\C=C(Nc3cccc(C(=O)O)c3)C(=O)c3ccccc32)c(C)c1	-6.9	45.6*	-11.4	5.7	4.8
CC(=NNC(=S)Nc1ccccc1)c1ccccn1	20.8*	.	.	.	.
Cc1ccc(S(=O)(=O)c2nc(C)oc2NCc2ccccc2)cc1	.	34.8*	45.5	-0.3	-2.6
CCN(CC)CC(C(=O)N(CC)CC)P(=O)(c1ccccc1)c1ccccc1 (stereo not given)	11.9	-0.8	41.6*	-0.2	1.5
CCOC(=O)c1sc(=S)[nH]c1C	23.5*	.	.	.	.
CCOC(=O)C1C2C=CC3(CN(c4ccccc4CC)C(=O)C13)O2 (stereo not given)	5.4	0.4	.	-5.2	-7.4
COC(=O)C1CN(Cc2ccc(OC)cc2)CCS(=O)(=O)N1Cc1cn(Cc2ccc(OC)cc2)nn1 (stereo not given)	3.9	.	.	.	.
CCOC(=O)Cc1csc(N/N=C\c2ccc(N(C)C)cc2)n1	-5.4	18.9*	14.9	-5.6	-9.0
SMILES	HGIII-sPLA2 inh	CTSL1 counter	NALP1 inh	A3A deaminase	APOBEC3G inh
O=C(CCl)NCc1c(Cl)cccc1-n1cccc1	3.5	17.5*	10.0	0.6	-4.3
O=C(c1cc2cc([N+](=O)[O-])ccc2oc1=O)N1CCOCC1	-0.5	-0.1	-11.1	-3.0	-7.5
O=C(Cc1cccs1)Nc1nnc(CCc2ccccc2)s1	-24.9	-1.6	-2.9	-2.8	-6.5
O=C(NC(=S)N1CCOCC1)C12CC3CCC(CC(C3)C1)C2	1.3	2.9	32.4	4.8	1.3
COC(=O)[C@]12C[C@H](CC(=O)NCC3CCCCC3)C(=O)N(Cc3cccc4ccccc34)C1=C[C@H](C(C)C)O[C@@H]2C1CC1	-6.8	.	.	.	.
CC1(C)CC(=O)/C(=C\c2cccc([N+](=O)[O-])c2)C(C)(C)N1	-1.2	2.5	67.2*	2.0	2.2
CCOC(=O)[C@]12CCCCC/C=C\1N(CCc1ccc(Cl)cc1)C(=O)[C@H]2CC(=O)N1CCOCC1	-1.6	.	.	.	.
O=C(CN1CCN(c2ccc(Cl)cc2)CC1)NCc1ccccc1	1.0	5.6	4.1	-1.3	5.0
C=CCn1c(-c2cccn(Cc3cccc(Cl)c3)c2=O)n[nH]c1=S	8.1	-0.1	6.2	-4.7	25.9
Cc1ccc2c(c1)-c1c(cnn1CC(=O)N(Cc1ccco1)C1CCCCC1)CO2	-14.8	29.0*	38.2	-3.6	-2.4
Cc1c(C)[n+](=O)c2c(n1[O-])C(Br)CCC2Br (stereo not given)	0.7	-3.5	18.3	-4.2	-8.5
O=C1/C(=C\c2ccco2)SC(=S)N1C1CCS(=O)(=O)C1 (stereo not given)	-8.2	3.2	27.2	34.7	19.6
Cn1c(SCC(=O)NCc2ccco2)nnc1-c1ccccc1	-4.4	-2.6	9.7	2.1	-3.3
Clc1ccc(Cl)c(OCc2cc(-c3ccccc3Cl)on2)c1	4.6	18.8*	4.4	2.2	0.9
CN(C)C=NC(=O)c1cc(C(=O)c2ccc(Cl)cc2)c[nH]1	3.9	17.6*	8.2	1.7	1.9
O=C(CSc1nc(O)c(Cc2ccccc2)c(=O)n1-c1ccccc1)N1CCOCC1	4.9	-0.5	40.3*	-13.3	-3.7
CC(=O)Nc1ccc(NC(=O)CCN2C(=O)c3ccccc3C2=O)cc1	5.5	0.0	44.0*	-3.6	-12.6
CC(C)(C)c1ccc2c(c1)C(=O)c1ccccc1C2=O	10.5	2.5	31.6	-0.4	-2.8
CN(C)C(CNC(=O)C1CCCN(C(=O)c2ccc(Cl)cc2)C1)c1ccco1 (stereo not given)	-2.1	18.5*	18.9	-1.1	-3.1
CCOC(=O)C1=NOC(C(=O)NC2CCCC2)(C(=O)c2ccc(OC)cc2)C1 (stereo not given)	7.2	.	.	.	.
CCC(=O)/C=C1\Sc2ccc(OC)cc2N1CC	1.5	6.0	13.3	-0.1	-1.7
O=C(Nc1cc(S(=O)(=O)N2CCOCC2)ccc1N1CCCC1)c1cc2c(s1)CCCC2	4.3	.	.	.	.
CNc1oc(Cc2ccccc2)nc1S(=O)(=O)c1ccccc1	.	22.5*	21.8	-1.2	-4.1
Cc1ccc(C(=O)Nc2ccc(C(=O)N/N=C/c3ccccn3)cc2)cc1	1.0	18.8*	-19.3	0.5	-8.5
C[C@H]1CN([C@@H](C)CO)S(=O)(=O)c2ccc(Br)cc2O[C@H]1CN(C)C(=O)c1ccccc1F	9.6	.	.	.	.
O=C(CSc1ccccc1)NC1CCCCN(Cc2cccc(Cl)c2)C1=O (stereo not given)	-9.1	.	.	.	.
Cc1nc(N2N=C(c3ccc(Cl)cc3)CC2c2ccco2)sc1C(=O)N(C)C (stereo not given)	-8.2	25.1*	-13.2	5.0	-9.2
CCOC(=O)CN(C#N)c1nc(N(C)C)nc(N(C)C)n1	-1.6	53.5*	26.3	-2.4	-6.0
COc1ccc(N2CSC3=C(C#N)C(c4cccs4)CC(=O)N3C2)cc1 (stereo not given)	8.7	-2.5	9.5	.	.
CCOC(=O)[C@@]12CCCC3=C1N(CCC3)C(=O)[C@H]2CC(=O)NCCCOC	7.0	.	.	.	.

High-throughput results from PubChem BioAssay.
